Dicer processing: human Dicer pre-microRNA cleavage inhibition; cat-ELCCA pre-miR-21 Dicer processing, chemiluminescence; hits give high values; z-score at 25 µM; 47,000 tested, 6% active; Q9UPY3; AID 1347074; in the data active = z-score above about 3, passing the limit was not always enough;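 also: plate controls were vehicle for no effect and no enzyme for full effect; higher signal means more uncleaved substrate so more Dicer inhibition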
Target sequence (Q9UPY3 whole entry, looked up): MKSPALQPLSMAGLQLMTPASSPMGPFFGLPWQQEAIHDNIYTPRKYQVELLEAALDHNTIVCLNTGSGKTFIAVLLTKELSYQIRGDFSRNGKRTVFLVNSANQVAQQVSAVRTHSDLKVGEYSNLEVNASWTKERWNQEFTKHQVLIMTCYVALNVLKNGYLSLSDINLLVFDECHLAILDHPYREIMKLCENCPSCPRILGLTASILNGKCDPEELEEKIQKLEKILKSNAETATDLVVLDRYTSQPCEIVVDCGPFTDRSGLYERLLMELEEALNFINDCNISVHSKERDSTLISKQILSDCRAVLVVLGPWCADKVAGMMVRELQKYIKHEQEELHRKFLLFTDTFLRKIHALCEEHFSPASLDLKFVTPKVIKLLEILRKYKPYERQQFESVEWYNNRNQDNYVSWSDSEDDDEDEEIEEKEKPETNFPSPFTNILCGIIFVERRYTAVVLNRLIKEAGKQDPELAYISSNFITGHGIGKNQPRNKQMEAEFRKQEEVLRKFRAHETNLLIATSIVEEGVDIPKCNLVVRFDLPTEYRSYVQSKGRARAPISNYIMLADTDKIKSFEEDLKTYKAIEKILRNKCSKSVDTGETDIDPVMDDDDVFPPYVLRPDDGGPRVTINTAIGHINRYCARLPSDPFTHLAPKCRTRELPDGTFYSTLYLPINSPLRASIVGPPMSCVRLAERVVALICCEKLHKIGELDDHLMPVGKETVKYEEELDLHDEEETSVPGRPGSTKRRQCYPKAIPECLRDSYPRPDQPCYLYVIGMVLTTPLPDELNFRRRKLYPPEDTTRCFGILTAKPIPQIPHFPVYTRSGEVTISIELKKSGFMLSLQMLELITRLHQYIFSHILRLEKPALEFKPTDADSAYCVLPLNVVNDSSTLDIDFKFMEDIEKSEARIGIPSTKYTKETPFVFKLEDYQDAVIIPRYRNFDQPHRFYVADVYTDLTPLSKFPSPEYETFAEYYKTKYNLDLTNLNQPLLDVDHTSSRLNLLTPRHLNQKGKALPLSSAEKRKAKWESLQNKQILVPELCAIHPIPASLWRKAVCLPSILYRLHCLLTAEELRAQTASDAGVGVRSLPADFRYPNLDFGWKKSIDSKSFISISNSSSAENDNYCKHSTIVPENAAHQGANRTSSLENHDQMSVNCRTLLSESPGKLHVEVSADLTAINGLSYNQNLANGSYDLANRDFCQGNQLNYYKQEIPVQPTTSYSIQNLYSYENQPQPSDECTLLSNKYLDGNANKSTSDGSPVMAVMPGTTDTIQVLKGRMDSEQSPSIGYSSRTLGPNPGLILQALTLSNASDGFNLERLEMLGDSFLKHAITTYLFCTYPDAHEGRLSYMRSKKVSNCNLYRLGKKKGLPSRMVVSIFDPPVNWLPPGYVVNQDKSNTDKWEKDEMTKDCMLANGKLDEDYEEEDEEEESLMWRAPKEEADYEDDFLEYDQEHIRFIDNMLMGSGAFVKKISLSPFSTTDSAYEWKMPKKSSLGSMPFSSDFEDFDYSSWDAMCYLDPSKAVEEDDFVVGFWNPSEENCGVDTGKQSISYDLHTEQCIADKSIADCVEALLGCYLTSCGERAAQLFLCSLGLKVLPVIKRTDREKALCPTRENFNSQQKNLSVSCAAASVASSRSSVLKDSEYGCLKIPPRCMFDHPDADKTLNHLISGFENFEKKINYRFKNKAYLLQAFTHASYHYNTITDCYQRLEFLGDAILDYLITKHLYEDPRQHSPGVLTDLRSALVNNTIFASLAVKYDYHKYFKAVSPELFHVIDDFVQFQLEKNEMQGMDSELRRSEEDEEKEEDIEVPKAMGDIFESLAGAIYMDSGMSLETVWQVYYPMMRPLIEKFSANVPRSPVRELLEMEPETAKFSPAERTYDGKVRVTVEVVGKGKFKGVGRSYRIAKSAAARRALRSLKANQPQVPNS
* hit, by the source's call. The sample as a whole holds a higher share of hits than the screen did.

Results for Cc1cc(C(F)(F)F)n2ncc(-c3cccc(Cl)c3)c2n1 ?
Dicer processing: 0.33

How did O=S(=O)(Nc1ccc2oc(-c3ccc(Cl)cc3)nc2c1)c1ccccc1 do in these assays?
Dicer processing: 4.03*

What do the screens show for `CC(C)c1ccc(C2CC(=O)c3cnc(NCc4ccco4)nc3C2)cc1` (stereo not given)?
Dicer processing: -0.62

What do the screens show for `COc1ccc(/C=N/Nc2c([N+](=O)[O-])c(C)nn2C)cc1`?
Dicer processing: 1.02

Results for COc1cc(C2CC(=O)Nc3c2ccc2ccccc32)cc(Cl)c1O (stereo not given) ?
Dicer processing: 0.35

What do the screens show for `COc1ccc(NC(=O)C2=Cc3cccc(OC)c3OC2)cc1`?
Dicer processing: 3.79*

What do the screens show for `O=c1c(-c2cccc3ccccc23)c(C(F)(F)F)oc2cc(O)ccc12`?
Dicer processing: -0.11

What do the screens show for `CC(C)n1cc(-c2noc(-c3cccs3)n2)c(=O)n(Cc2ccccc2)c1=O`?
Dicer processing: 3.15*

What do the screens show for `CCCCCCSC1=C(C#N)C(c2ccc(F)cc2)CC(=O)N1` (stereo not given)?
Dicer processing: -0.41

What do the screens show for `Cn1c(=O)n(C)c2cc(S(=O)(=O)N3CCCC3)ccc21`?
Dicer processing: 3.45*

Results for CCOC(=O)c1c(NC(=S)N2CCOCC2)sc2c1CCCC2 ?
Dicer processing: -3.12

How did O=C(Nc1ccccc1F)c1cc2n(n1)C(C(F)(F)F)CC(c1ccco1)N2 (stereo not given) do in these assays?
Dicer processing: -0.64

How did CC(C)(C)c1ccc(OCC(O)CN2CCCCC2)cc1 (stereo not given) do in these assays?
Dicer processing: -2.33

Results for O=C(Cn1cnc([N+](=O)[O-])n1)Nc1ccc(F)cc1F ?
Dicer processing: 0.39

Results for O=C(Nc1ccc(Cl)cc1)c1cc2n(n1)C(C(F)(F)F)CC(c1ccco1)N2 (stereo not given) ?
Dicer processing: 1.38

How did C=CCn1cnc2sc3c(c2c1=O)CCC(C)C3 (stereo not given) do in these assays?
Dicer processing: -0.14

Results for CCc1cc(C(=O)c2ccc(OC)cc2)c(NC(=O)CSc2nnc(-c3ccc4ccccc4c3)n2C)s1 ?
Dicer processing: -0.26

How did COc1ccc(N2C(=O)CC(Nc3ccc(N4CCOCC4)cc3)C2=O)cc1 (stereo not given) do in these assays?
Dicer processing: -0.18

What do the screens show for `Cc1ccc(C)c(-c2csc(Nc3ccc(S(N)(=O)=O)cc3)n2)c1`?
Dicer processing: 5.14*

How did CC(C(=O)N1CCCCC1)N1c2cccc3cccc(c23)S1(=O)=O (stereo not given) do in these assays?
Dicer processing: -0.25

Results for Cc1ccc(S(=O)(=O)N2CCN(S(=O)(=O)N3CCOCC3)CC2)c(C)c1 ?
Dicer processing: -1.88

What do the screens show for `O=C(Oc1ccccc1)c1cc2c(s1)-c1cc(Cl)ccc1SC2`?
Dicer processing: 0.17

How did O=C(CCCSc1nc(-c2ccco2)cc(C(F)(F)F)n1)NCc1ccccn1 do in these assays?
Dicer processing: 0.64

Results for CC(C)(C)OC(=O)N1CCCN(S(=O)(=O)c2ccc(-n3cccn3)cc2)CC1 ?
Dicer processing: 2.2

Results for O=C(C1CCN(c2nccc(C(F)(F)F)n2)CC1)N1C=CC(C(F)(F)F)=NCC1 ?
Dicer processing: 0.61

How did CC(C)(C)OC(=O)Cn1ccc(=O)[nH]c1=O do in these assays?
Dicer processing: 2.45

Results for CC(=O)C1C(=O)c2c(Cl)c(Cl)c(Cl)c(Cl)c2C1=O ?
Dicer processing: 5.12*

What do the screens show for `COc1cc(OC)cc(-c2nc3n(n2)C(c2ccncc2)C2=C(CCCC2=O)N3)c1` (stereo not given)?
Dicer processing: 1.32

What do the screens show for `CCOC(=O)C1=C(C)NC2=C(C(=O)CC(C)(C)C2)C1c1cc2c(cc1Br)OCO2` (stereo not given)?
Dicer processing: -0.27

What do the screens show for `CCOC(=O)c1ccc2c3c(onc13)-c1ccccc1C2=O`?
Dicer processing: -1.11

Results for FC(F)(F)c1cccc(-c2nc3c(Cl)cc(C(F)(F)F)cn3n2)c1 ?
Dicer processing: 0.33

How did FC(F)(F)c1cnc(/N=C/N2CCCCC2)c(Cl)c1 do in these assays?
Dicer processing: -0.35

What do the screens show for `Cc1cc(C)nc(SCCC(=O)O)n1`?
Dicer processing: 3.23*

Results for Cn1nccc1NS(=O)(=O)c1ccc(C(C)(C)C)cc1 ?
Dicer processing: -0.85

How did Cc1cc(=O)oc2cc(OS(=O)(=O)c3cc(Cl)c(Cl)cc3Cl)c(Cl)cc12 do in these assays?
Dicer processing: 2.94

How did COc1ccc(C(=O)Oc2ccc3c(c2)C(C)=CC(C)(C)N3)cc1 do in these assays?
Dicer processing: 2.06

Results for CCOC(=O)C1C2C=CC3(CN(c4ccc(OC)cc4)C(=O)C13)O2 (stereo not given) ?
Dicer processing: 0.88

What do the screens show for `CCCCOC(=O)C(C)Oc1ccc2c(=O)c(-c3ccccc3)coc2c1` (stereo not given)?
Dicer processing: 1.21

Results for C=C(C)CSc1nnc2[nH]c(=O)cc(N)n12 ?
Dicer processing: 2.88

What do the screens show for `CCCOC(=O)C1=C(C)Nc2nnnn2C1c1ccccc1OCCC` (stereo not given)?
Dicer processing: 0.24

Results for O=C(Cn1c2ccccc2n2nc(-c3ccccc3)nc12)c1cccs1 ?
Dicer processing: -0.41

How did O=C(CSc1nc2cc(Cl)ccc2o1)c1cccc([N+](=O)[O-])c1 do in these assays?
Dicer processing: 0.86

What do the screens show for `CC1CN(c2ncnc3sc4c(c23)CCCC4)CC(C)O1` (stereo not given)?
Dicer processing: 0.64

How did OCCN1CCN(c2ncnc3sc4c(c23)CCCC4)CC1 do in these assays?
Dicer processing: 4.45*

How did S=C(N/N=C/c1cccc2ccccc12)Nc1c(Cl)cccc1Cl do in these assays?
Dicer processing: 0.63

What do the screens show for `Cc1c(CN2CCC(C(=O)c3ccc(F)cc3)CC2)sc2ccccc12`?
Dicer processing: 9.09

Results for COc1ccc(CN2CCN(S(C)(=O)=O)CC2)cc1OC ?
Dicer processing: 2.18

Results for Cc1cc(C)nc(SCC(=O)c2ccccc2)n1 ?
Dicer processing: -0.31

What do the screens show for `O=C1CSc2nnc(-c3ccc(Cl)cc3)n21`?
Dicer processing: -1.5

How did Brc1cccc(C2Nc3cccc4cccc(c34)N2)c1 do in these assays?
Dicer processing: 5.15*

Results for Cc1cc(-c2nc(C)c(C(=O)NNC(=O)Nc3ccc(Cl)cc3Cl)s2)no1 ?
Dicer processing: 3.11*

Results for CC12c3ccccc3C(c3ccccc31)C1C(=O)N(c3ccccc3)C(=O)C12 (stereo not given) ?
Dicer processing: 0.7

How did Cc1onc(-c2ccccc2)c1NC(=O)Nc1nnc(C2CC2)s1 do in these assays?
Dicer processing: -0.36

How did CCOC(=O)c1nn(-c2ccccc2)c(=O)c2c(N)c(C#N)c(-c3ccccc3)cc12 do in these assays?
Dicer processing: -1.18

Results for Cc1nc(N2CCCCC2)c(C#N)c(C)c1[N+](=O)[O-] ?
Dicer processing: 4.49*

How did Cc1cccc2nc3c(nc12)C(O)=C3O do in these assays?
Dicer processing: 0.07

How did O=C1CCC(=O)N1CNc1c(F)cccc1F do in these assays?
Dicer processing: 0.95

Results for CSC(=NC(C)(C)CO)Nc1c(C)cccc1C ?
Dicer processing: 4.75*

What do the screens show for `CN(C(=O)Cn1c(-c2cncs2)nc2ccccc21)c1ccccc1`?
Dicer processing: 0.95

What do the screens show for `Cc1csc(NC(=O)COCC(=O)O)c1-c1nc2ccccc2s1`?
Dicer processing: 1.3

Results for O=C(C1=C(O)C(=O)N(CCCN2CCOCC2)C1c1ccncc1)c1cccs1 (stereo not given) ?
Dicer processing: 0.98

Results for COCCCNC(=S)N/N=C/c1cccc(OC)c1O ?
Dicer processing: 4.24*

How did Cn1cnc(S(=O)(=O)N(Cc2ccccc2)Cc2cccs2)c1 do in these assays?
Dicer processing: 1.69
